# Source: PubChem BioAssay (NCI)
# This is part of a sample that, as a whole, favours compounds with a hit. Of some 83,000 tested, about 20% had one in any assay.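 Negative percent growth values reflect cell death: -40 means 40% of the cells present at the start died, and -100 means all died.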 A number with no mark means an inactive call. The source made the active and inactive calls. Rule for the calls: active = growth percent below 10; inactive = the rest.
# How the values were obtained:
# Test in all cases: NCI-60 one-dose screen, 48 h (100 = growth as untreated, 0 = no growth, -100 = all killed)
# RPMI-8226 leukemia = conditions: 10 µM unless noted
# OVCAR-8 ovarian = conditions: 10 µM unless noted
# OVCAR-5 ovarian = conditions: 10 µM unless noted
# OVCAR-4 ovarian = conditions: 10 µM unless noted
# SK-OV-3 ovarian = conditions: 10 µM unless noted
# IGROV1 ovarian = conditions: 10 µM unless noted
# OVCAR-3 ovarian = conditions: 10 µM unless noted
# HS 578T breast = conditions: 10 µM unless noted
# NCI/ADR-RES ovarian = conditions: 10 µM unless noted
# T-47D breast = conditions: 10 µM unless noted
# MDA-MB-435 melanoma = conditions: 10 µM unless noted
# SW-620 colon = conditions: 10 µM unless noted
# MCF7 breast = conditions: 10 µM
# HCT-116 colon = conditions: 10 µM unless noted
# HCC-2998 colon = conditions: 10 µM unless noted
# KM12 colon = conditions: 10 µM unless noted
# BT-549 breast = conditions: 10 µM unless noted
Compound,growth (RPMI-8226 leukemia),growth (OVCAR-8 ovarian),growth (OVCAR-5 ovarian),growth (OVCAR-4 ovarian),growth (SK-OV-3 ovarian),growth (IGROV1 ovarian),growth (OVCAR-3 ovarian),growth (HS 578T breast),growth (NCI/ADR-RES ovarian),growth (T-47D breast),growth (MDA-MB-435 melanoma),growth (SW-620 colon),growth (MCF7 breast),growth (HCT-116 colon),growth (HCC-2998 colon),growth (KM12 colon),growth (BT-549 breast)
O=C(Nc1ccc(F)cc1F)c1cc(I)ccc1O,-2.64% (active),11.8%,32.6%,20.1%,-13.8% (active),22%,8.96% (active),10%,8.58% (active),-9.33% (active),5.35% (active),14.5%,5.52% (active),6.45% (active),24.4%,6.2% (active),–
CSc1nc2c(c(=O)[nH]1)N=C1c3ccccc3C(=O)C1C(c1ccccc1)N2 (centres undefined),36.2%,61.3%,82.5%,72.6%,64.3%,17.4%,-12% (active),48.2%,38.3%,43.9%,–,29.8%,17.3%,21.8%,53.1%,28.1%,40%
Nc1ccc(-c2ccc(-c3ccccc3N)c3[nH]c4ccccc4c23)cc1,6.61% (active),33.1%,56.7%,67.7%,28.7%,53.7%,19.4%,40.7%,-6.69% (active),15.2%,–,29.5%,19.6%,22.6%,42.1%,23.6%,53.2%
O=C1c2ccccc2C(=O)c2c1ccc1[nH]c(CCl)nc21,-40.3% (active),20.1%,70.4%,-20.4% (active),37.6%,15.2%,-35.9% (active),18.2%,34.5%,-21.5% (active),28.6%,-23.7% (active),6.47% (active),-6.49% (active),65.5%,22.9%,–
Cc1cc(OC(=O)c2ccc([N+](=O)[O-])cc2)nc2[nH]c(=O)sc12,99.8%,102%,105%,98.7%,115%,96.9%,108%,95.7%,104%,99.7%,–,104%,90.2%,–,104%,102%,111%
O=C(Nc1ccc(F)cc1F)c1cc(Br)ccc1O,-10.4% (active),8.63% (active),-7.85% (active),-0.761% (active),-21.8% (active),15.5%,0.111% (active),10.2%,1.62% (active),-20.1% (active),0.167% (active),13.1%,-1.09% (active),1.66% (active),13.5%,-0.56% (active),–
O=C(CCc1nnc2sc(Cc3ccccc3Cl)nn12)c1nc2ncccc2[nH]1,103%,93.4%,93.3%,92.5%,108%,79.6%,96.9%,88.7%,95.4%,90.6%,102%,88.4%,80%,84%,87.7%,97.1%,–
O=C(COc1cc(O)c2c(=O)cc(-c3ccccc3)oc2c1)Nc1ccccc1,93.3%,87.2%,98.1%,78.9%,107%,99.1%,106%,80.3%,88.9%,94.3%,95.3%,87.5%,85.3%,57.4%,99.7%,86.5%,–
O=C1c2cc(Cl)ccc2Oc2cc([N+](=O)[O-])ccc2N1c1ccc(F)cc1F,87.6%,86.8%,100%,79.4%,111%,75.9%,106%,87.2%,97.7%,72%,93.4%,85.9%,86.6%,79.7%,115%,94.6%,–
O=C(Nc1ccc(I)cc1F)c1cc(Br)ccc1O,-18.9% (active),7.13% (active),23.7%,12.4%,-4.76% (active),16.3%,8.04% (active),-3.47% (active),7.79% (active),-9.09% (active),-3.54% (active),7.36% (active),2.45% (active),-8.63% (active),14.6%,-7% (active),–
O=C1NC(=O)C(=Cc2cn(Cc3cn(Cc4ccc(Cl)cc4Cl)nn3)c3ccccc23)C(=O)N1,83%,83%,50.8%,82.4%,69%,85.7%,92.4%,87.5%,96.9%,64.7%,–,92.1%,80%,91.3%,117%,98.3%,91.7%
O=C(/C=C/c1cccc(Cl)c1)OCc1ccc2cc1OCC#C/C=C\C#CCO2,83.8%,98.2%,108%,95.6%,105%,92.2%,116%,101%,96.8%,84.8%,–,108%,–,–,107%,104%,102%
O=C(Nc1ccc(Br)cc1F)c1cc(Cl)ccc1O,-24.5% (active),9.87% (active),-9.6% (active),10.2%,-7.14% (active),14.1%,2.24% (active),7.7% (active),5.2% (active),-12.9% (active),-13.9% (active),11.7%,0.423% (active),-30.5% (active),9.31% (active),-30.9% (active),–
O=c1oc2ccc(F)cc2c(=O)n1-c1ccc(Br)cc1F,-22.3% (active),8.64% (active),21.8%,11.9%,-3.03% (active),17%,5.94% (active),-3.75% (active),6.34% (active),-12.3% (active),0.521% (active),10.2%,-3.48% (active),2.22% (active),13.4%,0.328% (active),–
O=C1c2cc(I)ccc2Oc2cc([N+](=O)[O-])ccc2N1c1ccc(Cl)cc1F,87.4%,91%,90.5%,79.4%,96.1%,72.3%,100%,88.6%,89.7%,82.5%,60.4%,82.5%,80.7%,67.8%,102%,81.2%,–
O=c1oc2ccc(I)cc2c(=O)n1-c1ccc(I)cc1F,-31.2% (active),9.03% (active),27.1%,16.7%,0.665% (active),15.9%,7.88% (active),-4.47% (active),9.94% (active),-3.25% (active),-4.7% (active),8.02% (active),2.88% (active),–,21%,-10.7% (active),–
Cn1c(C(=O)c2cccc3ccccc23)nc2ccccc21,17.6%,-1.81% (active),49%,19.9%,22%,-6.8% (active),29.6%,45.7%,4.01% (active),–,17.4%,22.4%,15.6%,22.7%,6.79% (active),25.9%,13%
COc1cc2nc(-c3cccc4cccnc34)nc(NC3CCN(Cc4ccccc4)CC3)c2cc1OC,-48.7% (active),-55% (active),-90.6% (active),-91.1% (active),-74.7% (active),-61.5% (active),-85.9% (active),-41.7% (active),6.52% (active),–,-93.3% (active),-74.8% (active),-77.2% (active),-63.7% (active),-91% (active),-76% (active),-65% (active)
O=c1oc2ccc(Cl)cc2c(=O)n1-c1ccc(F)cc1F,-1.02% (active),11.4%,16.6%,18.5%,-7.81% (active),16.2%,6.16% (active),8.54% (active),7.29% (active),-10.7% (active),3.09% (active),15.6%,–,7.6% (active),34%,5.64% (active),–
